Test results from PubChem BioAssay (NCI).
The panel holds about 83,000 compounds, 20% with a hit somewhere; the sample as a whole holds those more often.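 Cells were grown in 96-well plates and exposed to the test compound at a single concentration for 48 hours; results are reported as percent growth, with values below 10 considered active.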 Unmarked numbers belong to inactive results. The source made the active and inactive calls.

How the values were obtained:
Test in all cases: NCI-60 one-dose screen, 48 h (100 = growth as untreated, 0 = no growth, -100 = all killed)
Conditions in all cases: 10 µM unless noted
SR leukemia = test system: SR leukemia
RPMI-8226 leukemia = test system: RPMI-8226 leukemia
OVCAR-8 ovarian = test system: OVCAR-8 ovarian
OVCAR-5 ovarian = test system: OVCAR-5 ovarian
OVCAR-4 ovarian = test system: OVCAR-4 ovarian
SK-OV-3 ovarian = test system: SK-OV-3 ovarian
IGROV1 ovarian = test system: IGROV1 ovarian
OVCAR-3 ovarian = test system: OVCAR-3 ovarian
HS 578T breast = test system: HS 578T breast
NCI/ADR-RES ovarian = test system: NCI/ADR-RES ovarian

`CN(C)CCNC(=O)c1ccc(-c2nc3ccc4[nH]ncc4c3c3c2COCC3)cc1` was tested, and the growth (SR leukemia) was -25.1% (active), the growth (RPMI-8226 leukemia) was 44.3% and the growth (OVCAR-8 ovarian) was 11%. For the same compound, the growth (OVCAR-5 ovarian) was 27.5%, the growth (OVCAR-4 ovarian) was 2.78% (active) and the growth (SK-OV-3 ovarian) was 14%. For the same compound, the growth (IGROV1 ovarian) was 0.798% (active), the growth (OVCAR-3 ovarian) was -6.74% (active) and the growth (HS 578T breast) was -19.6% (active). It also gave a growth (NCI/ADR-RES ovarian) of 92.2%.

Compound `O=C(Nc1ccc2c(ccn2Cc2ccccn2)c1)c1ccnnc1` has a growth (SR leukemia) of 101%, a growth (RPMI-8226 leukemia) of 94.4% and a growth (OVCAR-8 ovarian) of 104%. The growth (OVCAR-5 ovarian) was 95%, the growth (OVCAR-4 ovarian) was 68.3% and the growth (SK-OV-3 ovarian) was 105%. It also gave a growth (IGROV1 ovarian) of 80.3%, a growth (OVCAR-3 ovarian) of 106% and a growth (HS 578T breast) of 102%. It also gave a growth (NCI/ADR-RES ovarian) of 114%.

In the case of `CCn1c2ccccc2c2cc(-n3nncc3-c3ccccc3)ccc21`, the growth (SR leukemia) is reported as 10.4%, the growth (RPMI-8226 leukemia) is reported as 19.8% and the growth (OVCAR-8 ovarian) is reported as 27%. It also gave a growth (OVCAR-5 ovarian) of 35.4%, a growth (OVCAR-4 ovarian) of 43% and a growth (SK-OV-3 ovarian) of 42.4%. The growth (IGROV1 ovarian) was 16.2%, the growth (OVCAR-3 ovarian) was 4.2% (active) and the growth (HS 578T breast) was 19.3%. For the same compound, the growth (NCI/ADR-RES ovarian) was 6.13% (active).

For `O=C(NCc1ncc[nH]1)c1ccc(-c2nc3ccc4[nH]ncc4c3c3c2CCCC3)cc1`, the growth (SR leukemia) was -52.6% (active), the growth (RPMI-8226 leukemia) was 45% and the growth (OVCAR-8 ovarian) was 16.1%. The growth (OVCAR-5 ovarian) was 62.1%, the growth (OVCAR-4 ovarian) was 14.5% and the growth (SK-OV-3 ovarian) was -16.8% (active). The growth (IGROV1 ovarian) was 3.6% (active), the growth (OVCAR-3 ovarian) was 3.38% (active) and the growth (HS 578T breast) was -12.8% (active). For the same compound, the growth (NCI/ADR-RES ovarian) was 90.2%.

In the case of `Fc1ccc(-c2cc3nc(C(Cl)Cl)nc(-c4ccc(F)cc4)n3n2)cc1`, the growth (SR leukemia) is reported as 3.96% (active), the growth (RPMI-8226 leukemia) is reported as 3.43% (active) and the growth (OVCAR-8 ovarian) is reported as 11.8%. The growth (OVCAR-5 ovarian) was -14.3% (active), the growth (OVCAR-4 ovarian) was -9.54% (active) and the growth (SK-OV-3 ovarian) was -29.2% (active). The growth (IGROV1 ovarian) was 31.4%, the growth (OVCAR-3 ovarian) was -31.7% (active) and the growth (HS 578T breast) was -1.86% (active). For the same compound, the growth (NCI/ADR-RES ovarian) was 19.4%.

In the case of `CN1CCN(c2ccc(/C=N/Nc3nc4ccccc4c(=O)n3-c3ccccc3)cc2)CC1`, the growth (SR leukemia) is reported as 93.4%, the growth (RPMI-8226 leukemia) is reported as 101% and the growth (OVCAR-8 ovarian) is reported as 102%. For the same compound, the growth (OVCAR-5 ovarian) was 107%, the growth (OVCAR-4 ovarian) was 97.2% and the growth (SK-OV-3 ovarian) was 109%. The growth (IGROV1 ovarian) was 104%, the growth (OVCAR-3 ovarian) was 104% and the growth (HS 578T breast) was 92.5%. The growth (NCI/ADR-RES ovarian) was 101%.

`O=C(CSc1nnc(-c2ccc3nc(-c4ccccc4)[nH]c3c2)o1)Nc1ccc(C(=O)/C=C/c2ccccc2)cc1` gave a growth (SR leukemia) of 111%, a growth (RPMI-8226 leukemia) of 94.3% and a growth (OVCAR-8 ovarian) of 100%. The growth (OVCAR-5 ovarian) was 118%, the growth (OVCAR-4 ovarian) was 100% and the growth (SK-OV-3 ovarian) was 109%. It also gave a growth (IGROV1 ovarian) of 95.8%, a growth (OVCAR-3 ovarian) of 116% and a growth (HS 578T breast) of 103%. The growth (NCI/ADR-RES ovarian) was 105%.

In the case of `COc1ccc(/C=C(/C)c2ccc3ccc(OC)cc3[o+]2)c(O)c1`, the growth (SR leukemia) is reported as 14.9%, the growth (RPMI-8226 leukemia) is reported as 58.4% and the growth (OVCAR-8 ovarian) is reported as 80.5%. The growth (OVCAR-5 ovarian) was 98.5%, the growth (OVCAR-4 ovarian) was 84.5% and the growth (SK-OV-3 ovarian) was 98.6%. For the same compound, the growth (IGROV1 ovarian) was 58%, the growth (OVCAR-3 ovarian) was 35.1% and the growth (HS 578T breast) was 98.7%. It also gave a growth (NCI/ADR-RES ovarian) of 45.3%.

In the case of `NC(=O)c1c(NC(=O)c2ccc(F)cc2F)sc2c1CCC(=O)C2`, the growth (SR leukemia) is reported as 35.8%, the growth (RPMI-8226 leukemia) is reported as 9.53% (active) and the growth (OVCAR-8 ovarian) is reported as 44%. It also gave a growth (OVCAR-5 ovarian) of 24.5%, a growth (OVCAR-4 ovarian) of 27% and a growth (SK-OV-3 ovarian) of 103%. It also gave a growth (IGROV1 ovarian) of 50.5%, a growth (OVCAR-3 ovarian) of 14.8% and a growth (HS 578T breast) of 43.9%. The growth (NCI/ADR-RES ovarian) was 32.7%.

Work on `CC(=O)C1=C(C)NC(NN)=NC1c1cccc(Cl)c1` (stereo not given) yielded a growth (SR leukemia) of 96.5%, a growth (RPMI-8226 leukemia) of 99.7% and a growth (OVCAR-8 ovarian) of 103%. It also gave a growth (OVCAR-5 ovarian) of 99.4%, a growth (OVCAR-4 ovarian) of 104% and a growth (SK-OV-3 ovarian) of 102%. For the same compound, the growth (IGROV1 ovarian) was 97.7%, the growth (OVCAR-3 ovarian) was 123% and the growth (HS 578T breast) was 114%. The growth (NCI/ADR-RES ovarian) was 107%.

With `NC(N)=Nc1ccc(Oc2cccc(NC(N)=Nc3ccc(Br)cc3)c2)cn1` the growth (SR leukemia) was 34.5%, the growth (RPMI-8226 leukemia) was 51.4% and the growth (OVCAR-8 ovarian) was 68.1%. The growth (OVCAR-5 ovarian) was 66.7%, the growth (OVCAR-4 ovarian) was 71% and the growth (SK-OV-3 ovarian) was 73.6%. It also gave a growth (IGROV1 ovarian) of 37.9%, a growth (OVCAR-3 ovarian) of 64.9% and a growth (HS 578T breast) of 44.2%. It also gave a growth (NCI/ADR-RES ovarian) of 100%.

Work on `COc1ccc(N2C(=O)c3cc(Cl)ccc3NC2SCc2ccccc2)cc1` (stereo not given) yielded a growth (SR leukemia) of 103%, a growth (RPMI-8226 leukemia) of 107% and a growth (OVCAR-8 ovarian) of 94.8%. For the same compound, the growth (OVCAR-5 ovarian) was 102%, the growth (OVCAR-4 ovarian) was 94.7% and the growth (SK-OV-3 ovarian) was 101%. The growth (IGROV1 ovarian) was 99.5%, the growth (OVCAR-3 ovarian) was 105% and the growth (HS 578T breast) was 106%. For the same compound, the growth (NCI/ADR-RES ovarian) was 99.1%.

With `CN1CCN(Cc2ccc(NC(=O)c3cncc(C#Cc4cnc5ccc(N6CCN(C)CC6)nn45)c3)cc2C(F)(F)F)CC1` the growth (SR leukemia) was -52.2% (active), the growth (RPMI-8226 leukemia) was -13.9% (active) and the growth (OVCAR-8 ovarian) was -81.8% (active). The growth (OVCAR-5 ovarian) was 61.4%, the growth (OVCAR-4 ovarian) was 10.9% and the growth (SK-OV-3 ovarian) was 92%. For the same compound, the growth (IGROV1 ovarian) was -37.2% (active), the growth (OVCAR-3 ovarian) was -76.9% (active) and the growth (HS 578T breast) was -23.1% (active). The growth (NCI/ADR-RES ovarian) was -31.3% (active).

In the case of `O=C(Nc1ccc(F)c(F)c1)c1cc(-c2ccc(F)cc2F)ccc1O`, the growth (SR leukemia) is reported as 32.8%, the growth (RPMI-8226 leukemia) is reported as -11.4% (active) and the growth (OVCAR-8 ovarian) is reported as 9.13% (active). The growth (OVCAR-5 ovarian) was 12.1%, the growth (OVCAR-4 ovarian) was 10% and the growth (SK-OV-3 ovarian) was 6.7% (active). The growth (IGROV1 ovarian) was 14.9%, the growth (OVCAR-3 ovarian) was 7.32% (active) and the growth (HS 578T breast) was -0.443% (active). The growth (NCI/ADR-RES ovarian) was 2.02% (active).

For `Nc1nc(N)c2c(n1)NC(c1ccc(C(F)(F)F)cc1)CC(c1ccc(Nc3nc(NCCO)nc(N4CCOCC4)n3)cc1)=N2` (stereo not given), the growth (SR leukemia) was 5.13% (active), the growth (RPMI-8226 leukemia) was 28.9% and the growth (OVCAR-8 ovarian) was 60.2%. It also gave a growth (OVCAR-5 ovarian) of 97.6%, a growth (OVCAR-4 ovarian) of 79.5% and a growth (SK-OV-3 ovarian) of 99.7%. The growth (IGROV1 ovarian) was 72.6%, the growth (OVCAR-3 ovarian) was 61.2% and the growth (HS 578T breast) was 58.5%. For the same compound, the growth (NCI/ADR-RES ovarian) was 97.5%.
